An excerpt weighted towards active compounds, which were near 1.6% of everything screened.
KCNQ2 enhance: potentiators of rat KCNQ2 potassium channel; Potassium voltage-gated channel subfamily KQT member 2 (Rattus norvegicus), O88943; CHO-K1 KCNQ2, FluxOR thallium flux fluorescence; active compounds read high; B-score at 10 µM; hit rate 0.54% among 310,000;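 active = fluorescence ratio B-score at least 3 SD of library B-scores, with initial fluorescence B-score within 3 of them, cut at about 5.3 in these data; same plate scores as AID 2156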;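 note: B-score of peak minus minimum over baseline fluorescence ratio after K+ and Tl+ stimulus; positive B-score means potentiation of KCNQ2 with more thallium influx and brighter signal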
KCNQ2 inh: rat KCNQ2 potassium channel inhibitors, primary screen, cell-based, CHO-K1, FluxOR thallium flux, B-score | B-score at 10 µM | 20 min; active compounds read low | hit rate 1.1% among 310,000 | Potassium voltage-gated channel subfamily KQT member 2 (Rattus norvegicus), O88943 | AID 2156, 2009;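 active = fluorescence ratio B-score at most minus 3 library SDs, with starting brightness B-score within 2 library SDs, cut at about -5.5 in these data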
Kir21 conf inh: mouse Kir2.1 channel blockers, retest, confirmation, cell-based, FluxOR thallium flux, duplicate; shares compounds with KCNQ2 enhance; Kir2.1-expressing cells, FluxOR thallium flux fluorescence; active compounds read low; Tl flux remaining, % of negative control (active compounds read low), % at 10 µM; hit rate 41% among 2,300;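 active = Primary-screen hit whose thallium flux fell at least 3 control SD below untreated wells in both duplicates, with normal baseline fluorescence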
Target sequence (P35561 whole entry, looked up): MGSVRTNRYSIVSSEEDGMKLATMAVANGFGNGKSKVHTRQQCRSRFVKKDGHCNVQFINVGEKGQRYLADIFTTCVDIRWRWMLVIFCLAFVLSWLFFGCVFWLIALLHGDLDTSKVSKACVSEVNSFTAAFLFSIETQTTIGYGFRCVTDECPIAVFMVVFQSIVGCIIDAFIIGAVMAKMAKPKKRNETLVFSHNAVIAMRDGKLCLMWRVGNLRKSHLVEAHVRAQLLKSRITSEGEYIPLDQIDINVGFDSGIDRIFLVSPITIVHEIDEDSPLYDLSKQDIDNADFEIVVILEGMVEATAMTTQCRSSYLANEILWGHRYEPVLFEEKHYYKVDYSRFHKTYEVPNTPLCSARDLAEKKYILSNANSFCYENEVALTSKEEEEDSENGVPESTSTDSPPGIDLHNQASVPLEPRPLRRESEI
HEK293 ctr: alters thallium flux in parental HEK293 cells, Kir2.1 counter-screen | shares compounds with KCNQ2 enhance | FluxOR thallium flux fluorescence; 0% = unstimulated blank wells | FluxOR signal as % of negative control (100 = no effect), % at 10 µM | hit rate 19% among 2,300;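 active = dye signal at least 3 control SD above or below untreated wells in both duplicates, raw fluorescence within 3, either direction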;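 note: percent is based on the flux ratio of peak minus minimum fluorescence over baseline F0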
CHO-K1 Tl ctr: nonspecific thallium flux increase in parental CHO-K1, confirmation, counter-screen for KCNQ2 potentiator project, cell-based, FluxOR thallium flux, duplicate. shares compounds with KCNQ2 enhance. parental CHO-K1 cells, FluxOR thallium flux fluorescence; zero = vehicle mean+3SD, 100% = vehicle-minus-blank window. activity increase over 3SD of controls, % at 10 µM. hit rate 43% among 1,200. AID 2282, 2010;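 active = signal rise of at least 3 SD above the untreated control mean, in both duplicate wells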;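 note: counter screen of KCNQ2 potentiator hits so any rise reflects channel-independent effects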
KCNQ1 sel pot: human KCNQ1 channel potentiation off-target, confirmation, selectivity assay for KCNQ2 potentiator project, cell-based, CHO, FluxOR thallium flux. hit rate 28% among 1,200. shares compounds with KCNQ2 enhance. CHO KCNQ1 stable, FluxOR thallium flux fluorescence; beyond 3SD, as % of vehicle-control signal. activation over 3SD threshold, % at 10 µM;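 active = fluorescence ratio rise of at least 3 SD of vehicle wells above their mean, in both replicate wells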
KCNQ2 pot confirm: rat KCNQ2 channel potentiators, confirmation, cell-based, CHO, FluxOR thallium flux, duplicate; shares compounds with KCNQ2 enhance; CHO-KCNQ2 cells, FluxOR thallium flux fluorescence; potentiation, less the hit threshold, % at 10 µM; hit rate 68% among 1,200;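 active = fluorescence ratio rising 3 SD or more over the vehicle control mean in both replicates, plus primary screen hit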;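 note: peak minus minimum thallium fluorescence divided by baseline after K/Tl stimulus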
Kir2-1 sel: mouse Kir2.1 channel activation off-target, confirmation, selectivity assay for KCNQ2 potentiator project, cell-based, HEK293, FluxOR thallium flux. hit rate 2% among 1,200. HEK293 Kir2.1, FluxOR thallium flux fluorescence. AID 2345, 2010. activity over 3SD threshold, % at 10 µM. shares compounds with KCNQ2 enhance;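 active = fluorescence ratio rise of at least 3 SD above the vehicle-control mean, seen in both replicates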
KCNQ2 W236L MoA: potentiators of retigabine-insensitive KCNQ2 W236L, mechanism study for KCNQ2 potentiator project, cell-based, rat KCNQ2 W236L, CHO, automated patch clamp; hit rate 10% among 940; current increase over 3SD of negative controls (%), active compounds read high, % at 25 µM; automated patch clamp current; shares compounds with KCNQ2 enhance; AID 2558, 2010;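 active = current increase at least 3 SD of the untreated controls above them in both duplicate recordings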
A number is an active result; 0 = inactive; - = no result given.

SMILES | KCNQ2 enhance | KCNQ2 inh | Kir21 conf inh | HEK293 ctr | CHO-K1 Tl ctr | KCNQ1 sel pot | KCNQ2 pot confirm | Kir2-1 sel | others
COC(=O)/C(C#N)=C/c1c(Oc2cccc(C)c2C)nc2ccccn2c1=O | - | 0 | - | - | - | - | - | -
O=C(COC(=O)Cc1c[nH]c2ccccc12)NC1CCCCC1 | 0 | 0 | 42% | 0 | - | - | - | -
CCOC(=O)N1CCC(n2c(SCC(=O)NCc3ccccc3)nc3ccccc3c2=O)CC1 | - | 0 | - | - | - | - | - | -
Fc1ccc(Nc2nc(N3CCOCC3)c3ccccc3n2)cc1 | - | 0 | - | - | - | - | - | -
COc1ccc(C)cc1-n1cnnn1 | - | 0 | - | - | - | - | - | -
O=C(O)COc1ccccc1/C=N/NC(=O)CSc1nc2ccccc2n1Cc1ccccc1Cl | 0 | 0 | 0 | 73% | - | - | - | -
O=C(COC(=O)C1CC(=O)N(Cc2ccccc2)C1)c1ccc(Br)cc1 (stereo not given) | - | 0 | - | - | - | - | - | -
CC(=O)Nc1ccc(N2C(C(C)=O)=NN(c3ccccc3)C2c2cccs2)cc1 (stereo not given) | 0 | 0 | - | - | - | - | - | -
O=C(O)c1cc(NN=Nc2ccc(Br)cc2)cc([N+](=O)[O-])c1 | 7.43 | 0 | 0 | 0 | 0 | 33.0 | 16.3 | 0 | KCNQ2 W236L MoA=0
O=C(N/N=C/c1cccc(Oc2ccccc2)c1)c1cccc(O)c1 | - | 0 | 74.0% | 0 | - | - | - | -
Cc1ccc(-c2nn(-c3ccccc3)cc2/C=N/O)cc1 | 5.4 | 0 | 0 | 0 | 0 | 0 | 15 | 0 | KCNQ2 W236L MoA=0
CC1(C)Cc2c(sc(NC(=O)C(=O)N3CCCC3)c2C#N)CO1 | 0 | 0 | - | - | - | - | - | -
C/C(=N\NC(=O)c1cc2ccccc2cc1O)c1ccccn1 | 5.9 | 0 | 0 | 166% | 0 | 3.0 | 0 | 0
Cc1cccc(N2CCN(C(=O)c3ccc4c(c3)CCN4S(C)(=O)=O)CC2)c1C | 0 | 0 | - | - | - | - | - | -
CNc1nc(C)cc(C)c1S(=O)(=O)c1ccc(C)cc1 | - | 0 | 0 | 0 | - | - | - | -
Cc1ccc(C)c(N2CCN(C(=O)c3ccc(N4CCCC4=O)cc3)CC2)c1 | 0 | 0 | - | - | - | - | - | -
Cc1ccc(NC(=O)C(Nc2ccccc2)c2ccccc2)cc1 (stereo not given) | - | 0 | - | - | - | - | - | -
Cc1ccccc1NC(=O)CC1SC(=Nc2ccc(O)cc2)NC1=O (stereo not given) | 0 | 0 | - | - | - | - | - | -
CN(C(=O)CC1C(=O)NCCN1CC(c1ccccc1)c1ccccc1)C(C1CC1)C1CC1 (stereo not given) | - | 0 | - | - | - | - | - | -
O=C(/C=C/c1ccc(Cl)cc1)N1CCN(c2ccccn2)CC1 | - | 0 | - | - | - | - | - | -
CC1(C)Cc2c(cnn2-c2ccc(F)cc2)C(NC(=O)C2=NNC(=O)CC2)C1 (stereo not given) | - | 0 | - | - | - | - | - | -
O=C(CCc1cccc(Cl)c1)N1CCCC(Nc2ccccc2)C1 (stereo not given) | 0 | -7.05 | 69.5% | 0 | - | - | - | -
CSc1nsc(NC(=O)OCc2ccc(Cl)cc2)n1 | 5.85 | 0 | 0 | 0 | 88.9 | 0 | 0 | 0
CCC(C)c1ccc(C(C)NC(=S)NC2CCCCC2)cc1 (stereo not given) | 13 | 0 | - | - | 57 | 37 | 34 | 0 | KCNQ2 W236L MoA=0
CCC(NC(=O)NC1CCCCC1)c1ccccc1 (stereo not given) | 19 | 0 | 0 | 0 | 0 | 0 | 70 | 0 | KCNQ2 W236L MoA=0
SMILES | KCNQ2 enhance | KCNQ2 inh | Kir21 conf inh | HEK293 ctr | CHO-K1 Tl ctr | KCNQ1 sel pot | KCNQ2 pot confirm | Kir2-1 sel | others
Cc1cc(C)c(S(N)(=O)=O)c(C)c1N(C)S(=O)(=O)c1ccc(Cl)cc1 | 0 | 0 | - | - | - | - | - | -
C=CCn1c(Cc2cccs2)nnc1SC/C=C/c1ccccc1 | - | 0 | 31.0% | 0 | - | - | - | -
CCOc1ccc(C(C)=O)cc1CSC(=N)N | 0 | 0 | - | - | - | - | - | -
C=CCn1c(NCc2cc(Cl)ccc2O)nc2ccccc21 | - | 0 | - | - | - | - | - | -
Cc1cc(C)c(NC(=O)C2C3/C=C\CCCCC32)c(C)c1 (stereo not given) | 12.3 | 0 | 0 | 0 | 0 | 0 | 56.2 | 0 | KCNQ2 W236L MoA=0
Clc1ccc(OCCCNCc2ccccc2)c2ccccc12 | 0 | -7.6 | 14% | 74% | - | - | - | -
CN(CC(=O)Nc1ccc(F)cc1)C(=O)COC(=O)C1CCN(c2ccc(C(F)(F)F)cn2)CC1 | 13 | 0 | 0 | 0 | 79 | 0 | 18 | 0 | KCNQ2 W236L MoA=0
CC(=O)c1sc(C(C)(C)C)cc1NC(=O)c1ccccc1C(=O)O | - | 0 | - | - | - | - | - | -
CCn1nc(C)cc1C(=O)NC1CCCc2c1cnn2-c1cc(F)cc(F)c1 (stereo not given) | - | 0 | - | - | - | - | - | -
CC(=O)CSc1ncnc2sc3c(c12)CCC(C)C3 (stereo not given) | 15.1 | 0 | 0 | 455.0% | 1.6 | 0 | 93.3 | 0 | KCNQ2 W236L MoA=0
Cc1cc(C)c(S(=O)(=O)NCc2ccc3c(c2)OCO3)c(C)c1 | - | 0 | - | - | - | - | - | -
O=[N+]([O-])c1cc(F)c2cccnc2c1O | 0 | 0 | - | - | - | - | - | -
CCN(CC(=O)NCc1cccs1)C(=O)c1cccc(S(=O)(=O)NC)c1 | - | 0 | - | - | - | - | - | -
COc1ccc(Cc2nnc(NC(=O)Nc3ccccc3)s2)cc1OC | 0 | 0 | - | - | - | - | - | -
COc1ccc(C2(NC(C)=O)CCN(Cc3cccnc3)CC2)cc1 | 0 | 0 | - | - | - | - | - | -
CCn1c(SC/C=C/c2ccccc2)nnc1-c1cccs1 | - | 0 | 48.0% | 0 | - | - | - | -
CCOC(=O)c1c(N)sc2c1CCC(C)C2 (stereo not given) | 0 | 0 | - | - | - | - | - | -
Cc1ccc(NCN2C(=O)C3C4CCC(C4)C3C2=O)cc1 (stereo not given) | 6.2 | 0 | 0 | 0 | 0 | 0 | 0 | 0
COc1cccc(CN(C)C(=O)c2ccc(NC(=O)CC3SC(N4CCCC4)=NC3=O)cc2)c1OC (stereo not given) | - | 0 | - | - | - | - | - | -
CCOC(=O)CNC(=O)CSc1nnc(NC(=O)c2ccc(S(=O)(=O)N3CCOCC3)cc2)s1 | - | 0 | - | - | - | - | - | -
CC(=O)C1=C(C)NC(SCC(=O)c2ccc(Cl)cc2)=C(C#N)C1c1ccco1 (stereo not given) | 12 | 0 | 0 | 0 | 0 | 17 | 0 | 0
Cc1sc(N)nc1-c1c(C)n(C)c2ccccc12 | 0 | 0 | - | - | - | - | - | -
Cc1ccc(S(=O)(=O)c2c(C)cc(C)nc2Oc2cccc(C)c2C)cc1 | - | 0 | - | - | - | - | - | -
Clc1ccc(CN(Cc2ccccc2)C(c2cccs2)c2nnnn2C2CCCC2)cc1 (stereo not given) | - | 0 | - | - | - | - | - | -
